Assay results taken from PubChem BioAssay AID1851 (National Center for Advancing Translational Sciences (NCATS), 2009).
Out of some 16,000 compounds screened, about 5,700 (36%) were called active. Roughly 24% stayed inconclusive and do not appear here. This is one part of the list. A number with no mark means an inactive call. Calls follow the shape of the dose curve; as a rule, active = well fitted curve in the direction sought with a large enough effect; inconclusive = small, poorly fitted or top-dose-only effect, or effect the other way; inactive = no such curve, though single readings can be large or run the other way.

Each molecule was assayed against Cytochrome P450 1A2 (Homo sapiens) (UniProt P05177) (assay: Cytochrome panel assay with activity outcomes). Details: recombinant CYP, pro-luciferin dealkylation, luminescence, p450-cyp1a2; series mostly up to 57.1 µM; activity, negative = inhibition: at the top concentration.
Experimental: The P450 gene superfamily is involved in the metabolism and clearance of xenobiotics. This assay used various human CYP P450 isozymes to measure the dealkylation of various pro-luciferin substrates to luciferin. The luciferin is then measured by luminescence after the addition of a luciferase detection reagent. Pro-luciferin substrate concentration in the assay was equal to its KM for its CYP P450 isozyme. Inhibitors and some substrates limit the production of luciferin, and decrease measured luminescence.
NCGC Assay Protocol Summary:
1, Reagent, 2 uL, Isozyme and Pro-Luciferin
2, Library compounds, 23 nl, 40 uM to 0.24 nM dilution series
3, Controls, 23 nl, Isozyme specific inhibitor
4, Reagent, 2 uL, NADPH regeneration solution
5, Incubation time, 60 min, Isozyme specific temperature
6, Reagent, 4ul, Detection reagent
7, Incubation time, 20 min, Isozyme specific temperature
8, Detection, 1 sec, ViewLux luminescent read
The luciferase-based P450-GloTM Screening Systems were obtained from Promega (Madison, WI) for CYP 1A2 (V9770), CYP 2C9 (V9790), CYP2 C19 (V9880), CYP 2D6 (V9890), and CYP 3A4 Luciferin-PPXE (V9910) and were adapted for 1,536-well microplates and an automated protocol. The control compounds furafylline for 1A2 (F124), sulfaphenazole for CYP 2C9 (S0758), ketoconazole for CYP 2C19 (K1003), quinidine for 2D6 (Q3625), and ketoconazole for 3A4 (K1003) were purchased from Sigma Aldrich (St. Louis, MO). Recombinant P450 enzymes were obtained from baculovirus constructs expressed in insect cells (BD/Gentest).
Medium-binding white solid Kalypsys plates used. Mixtures kept on ice. 1A2: 10 nM 1A2, 100 uM Luc-ME, 100 mM KPO4; 2C9: 10 nM 2C9, 100 uM Luc-H, 25 mM KPO4; 2C19: 5 nM 2C19, 10 uM Luc-H EGE, 50 mM KPO4; 2D6: 5 nM 2D6, 30 uM Luc-ME EGE, 100 mM KPO4; 3A4: 10 nM, 25 uM Luc-PPXE. All amounts are reflected in their final concentration, working concentration is 2x.
NADPH regeneration solution: 1.3 mM NADP+, 3.3 mM glucose-6-phosphate, 3.3 mM MgCl2, 0.4 U/mL glucose-6-phosphate dehydrogenase for all isozymes, 200 mM KPO4 for 3A4. Mixture prepared at RT but kept on ice during automated run.
RT incubation in auxilliary plate hotel for 1A2, 2D6, and 3A4; 37C for 2C9 and 2C19.
Keywords: P450, CYP1A2, CYP2C19, CYP2C9, CYP2D6, CYP3A4, Luciferase, MLSMR, MLSCN, NIH Roadmap, qHTS, NCGC
% is scaled to controls: 0 for no effect and ±100 for the full control effect.

Cytochrome P450 1A2 (Homo sapiens), sequence (P05177 whole entry, looked up): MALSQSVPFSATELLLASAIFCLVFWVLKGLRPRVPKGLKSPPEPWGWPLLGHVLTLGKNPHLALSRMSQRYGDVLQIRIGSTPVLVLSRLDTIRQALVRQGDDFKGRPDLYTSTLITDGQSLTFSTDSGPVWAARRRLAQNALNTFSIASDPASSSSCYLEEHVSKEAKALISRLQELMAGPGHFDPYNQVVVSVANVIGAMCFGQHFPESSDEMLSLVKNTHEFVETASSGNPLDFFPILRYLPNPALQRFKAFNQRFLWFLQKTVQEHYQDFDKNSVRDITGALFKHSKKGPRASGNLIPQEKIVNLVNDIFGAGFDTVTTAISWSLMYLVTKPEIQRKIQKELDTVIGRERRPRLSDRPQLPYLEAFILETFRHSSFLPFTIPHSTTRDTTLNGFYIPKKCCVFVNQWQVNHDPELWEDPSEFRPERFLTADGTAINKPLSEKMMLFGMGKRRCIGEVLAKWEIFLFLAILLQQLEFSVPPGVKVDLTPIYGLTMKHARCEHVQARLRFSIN

SMILES | AC50 | activity, negative = inhibition
CS(=O)(=O)N1CCC2(CCCN(C(=O)Nc3cccc(F)c3)C2)CC1 | – | -19.7%
CC(CC(=O)O)(CC(=O)O)c1ccccc1 | – | -0.666% [at 11.4 µM]
Cc1oc(C(C)(C)C)cc1C(=O)Nc1cccc(/C=C/C(=O)O)c1 | – | -11.6%
COc1ccc2c(c1)-c1ccccc1S(=O)(=O)N2C(C)=O | 20 µM (active) | –
C=C[C@]1(C)C[C@H](OC(=O)CO)[C@]2(C)C3C(=O)CC[C@]3(CC[C@H]2C)[C@H](C)[C@H]1O (stereo partly drawn) | – | -21% [at 2.29 µM]
Cc1ccc(-n2c(C)nc3c(cnn3-c3ccc(F)cc3)c2=O)cc1C | 2.51 µM (active) | –
CC(=O)OC[C@@H]1O[C@@H](O/N=C2/C[C@@H](O)[C@@H](O)[C@@H]3[C@@H]4C(=O)N(C[C@@H]5CCCO5)C(=O)[C@H]4CC[C@@H]23)[C@H](OC(C)=O)[C@H](OC(C)=O)[C@@H]1OC(C)=O | – | 5.86% [at 11.4 µM]
Cc1ccc(CS(=O)(=O)CCC(=O)NCCCN2CCCC2)cc1 | – | -13.9%
O=C(c1ccncc1)N1CCC2(CC1)CN(Cc1cc(C(F)(F)F)cc(C(F)(F)F)c1)C2 | – | 3.54%
O=C(CSCc1ccc(Cl)cc1)Nc1nccs1 | 0.178 µM (active) | –
COc1cc(C=O)ccc1OCCCOc1ccccc1C(=O)O | – | -8.32%
O=C1CCC(c2ccccc2)=NN1c1nc2ccccc2s1 | 0.398 µM (active) | –
FC(F)(F)c1cc(C(F)(F)F)c2ccc(N/N=C/c3cccc(Cl)c3)nc2n1 | 2.51 µM (active) | –
CN(C)CCNc1ccccn1 | – | -5.87% [at 11.4 µM]
O=S(=O)(NCc1cccnc1)c1ccc(Cl)nc1 | – | -6.12%
Cc1nc2cncnc2n(Cc2ccccc2)c1=O | 12.6 µM (active) | –
Cc1cccc(CNc2nc(-c3cccc(NS(C)(=O)=O)c3)nc3ccccc23)c1 | 15.8 µM (active) | –
Cc1ccc(Cc2cnc(NC(=O)c3cccs3)s2)cc1 | 1.41 µM (active) | –
Cc1ccc(-n2[nH]c(=O)c3cccnc32)cc1 | 2.51 µM (active) | –
O=C(CC(c1ccccc1)c1ccccc1)NCC1CCCO1 (stereo not drawn) | – | 0.353%
COc1ccc(C2C(C(=O)N3CCOCC3)c3ccccc3C(=O)N2c2ccc(OC)cc2)cc1 (stereo not drawn) | – | -15.8%
Cc1ccc(C)c(NC(=O)c2ncn[nH]2)c1 | 15.8 µM (active) | –
COc1ccc2cc(C(=O)CCC(=O)O)ccc2c1 | 0.794 µM (active) | –
CCCCCCCCCCCCCCCCCCOC[C@@H](COP(=O)([O-])OCC[N+](C)(C)C)OC | – | 7.62%

SMILES | AC50 | activity, negative = inhibition
Cc1ccccc1OC1C(=O)N(Cc2ccc3c(c2)OCO3)C1c1sccc1C (stereo not drawn) | 3.16 µM (active) | –
CCOC(=O)CSc1cc(CS(=O)c2ccc(Cl)cc2)nc(-c2ccccc2)n1 (stereo not drawn) | 10 µM (active) | –
Cn1c(=O)c2[nH]c(COCc3nc4c([nH]3)c(=O)n(C)c(=O)n4C)nc2n(C)c1=O | – | 4.47% [at 2.29 µM]
Cc1cc(C(F)F)n2nc(C(=O)Nc3cccnc3Cl)nc2n1 | – | -20%
NC(Cc1ccccc1)=NCC(=O)O | – | -5.52% [at 11.4 µM]
O=C1COc2ccccc2CN1 | – | -7.55%
COc1ccc(C(=O)Nc2cc(OC)cc(OC)c2)cc1 | 12.6 µM (active) | –
Cc1cccc(CNc2cc(-c3ccc(C(=O)N(C)C)cc3)ncn2)c1 | 15.8 µM (active) | –
C/C(=N/Nc1nc(C)cc(=O)[nH]1)C(=O)O | – | -8.18% [at 11.4 µM]
O=c1c(-c2cccs2)nc2cnc(N3CCOCC3)nc2n1-c1ccccc1 | 5.01 µM (active) | –
NC(=O)CNC(=O)[C@@H]1CC2(CC(c3ccc(Cl)cc3)=NO2)CN1C(=O)c1ccccc1 (stereo partly drawn) | – | 11.7%
O=[N+]([O-])c1cccc(-c2nc(-c3ccncc3)no2)c1 | 0.631 µM (active) | –
COc1cc2ccc([C@H](C)NCC#N)cc2cc1OC | 0.501 µM (active) | –
Cc1cccc(C)c1NC(=O)C(NC=O)c1ccccc1Cl (stereo not drawn) | – | 2.26%
CC(=O)N1CCC[C@@]2(CCN(c3ccncc3)C2)C1 | – | 1.12%
COc1cccc(/C=N/n2c(=S)n(C)c3cc(C)c(C)cc32)c1OC | 2.24 µM (active) | –
CCCn1nc2cc(C(=O)NCc3ccccc3OC)ccc2c1OCC | – | -23.4%
O=C(O)c1ccc(C(=O)O)c(C(=O)O)c1.[NH-][C@@H]1CCCC[C@@H]1[NH-].[Pt] | – | -19% [at 11.4 µM]
O=C(O)c1ccc(OCc2ccccc2)c(Cl)c1 | – | -3.18% [at 2.29 µM]
CCCS(=O)(=O)N1CCCC(C(=O)NCC2CCCO2)C1 (stereo not drawn) | – | -17.1%
O=C(Nc1nnc(C2CC2)s1)C1Cc2ccccc2CN1S(=O)(=O)c1ccccc1F (stereo not drawn) | 12.6 µM (active) | –
COc1ccc(N2CCN(C(=S)Nc3cc(C)ccc3C)CC2)cc1 | – | -5.94%
Nc1nc2c(ncn2[C@@H]2C=C[C@@H](CO)C2)c(=O)[nH]1 | – | -4.34% [at 11.4 µM]
Cc1ccc(S(=O)(=O)/N=C(/Nc2c(C)n(C)n(-c3ccccc3)c2=O)c2ccc(Cl)cc2)cc1 | – | -18.4%
